From PubChem BioAssay
Active and inactive are the calls of the source.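 The calls were made as follows, unless noted: active = compounds that lower survival of HCT116 colon cancer cells in the luminescence readout, no numeric limit stated; inactive = the rest.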

Experiment: GLP1 release stimulators, primary, NCI-H716, NPC library (AID 1117341;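 active = compound raises GLP1 secretion from the human gut endocrine cells, with no numeric limit stated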; also: reference of the scale not given here)
Settings: NCI-H716 cells, at 10 µM, stronger effect = higher value

Compound	GLP1 secretion stimulation
O=c1[nH]cc(F)c(=O)[nH]1	-0.1% (inactive)
CCc1nc(N)nc(N)c1-c1ccc(Cl)cc1	-0.3% (inactive)
CCc1cccc2c3c([nH]c12)C(CC)(CC(=O)O)OCC3 (stereo not drawn)	-0.9% (inactive)
Nc1ncn([C@@H]2O[C@H](CO)[C@@H](O)[C@H]2O)c(=O)n1	-0.3% (inactive)
Cc1ccccc1C(OCCN(C)C)c1ccccc1 (stereo not drawn)	2.1% (inactive)
Cc1ccc(C)c(OCCCC(C)(C)C(=O)O)c1	2.4% (inactive)
NC(=O)c1cnccn1	3.1% (inactive)
CCCCCCNC(=O)n1cc(F)c(=O)[nH]c1=O	-0.8% (inactive)
COC1=CC(=O)C[C@@H](C)[C@]12Oc1c(Cl)c(OC)cc(OC)c1C2=O	0.1% (inactive)
Cc1ncc([N+](=O)[O-])n1CC(C)O (stereo not drawn)	4.1% (inactive)
N[C@@H](C(=O)N[C@@H]1C(=O)N2C(C(=O)O)=C(Cl)CS[C@H]12)c1ccccc1	-1.7% (inactive)
CO[C@@]1(NC(=O)Cc2cccs2)C(=O)N2C(C(=O)O)=C(COC(N)=O)CS[C@@H]21	-1.2% (inactive)
OCCN1CCN(CCCN2c3ccccc3Sc3ccc(C(F)(F)F)cc32)CC1	15.4% (inactive)
CN(C)CCOC(c1ccc(Cl)cc1)c1ccccn1 (stereo not drawn)	6.8% (inactive)
Cc1onc(-c2c(Cl)cccc2Cl)c1C(=O)N[C@@H]1C(=O)N2[C@@H]1SC(C)(C)[C@@H]2C(=O)O	0% (inactive)
COc1cc2nc(N(C)CCCNC(=O)C3CCCO3)nc(N)c2cc1OC (stereo not drawn)	14.6% (inactive)
NS(=O)(=O)c1cc(C2(O)NC(=O)c3ccccc32)ccc1Cl (stereo not drawn)	-2% (inactive)
CN(C)CCc1c[nH]c2ccc(C[C@H]3COC(=O)N3)cc12	-0.5% (inactive)
Cc1ccc(-c2cc(C(F)(F)F)nn2-c2ccc(S(N)(=O)=O)cc2)cc1	0.7% (inactive)
CN[C@H]1CC[C@@H](c2ccc(Cl)c(Cl)c2)c2ccccc21	7.5% (inactive)

Compound	GLP1 secretion stimulation
O=S(=O)(O)CCS	2.6% (inactive)
C/C=C/C(=O)N(CC)c1ccccc1C	-3.7% (inactive)
COc1ccc(OC)c(C(O)CNC(=O)CN)c1 (stereo not drawn)	0.7% (inactive)
Cn1cnc([N+](=O)[O-])c1Sc1ncnc2nc[nH]c12	4.1% (inactive)
c1ccc2[nH]c(-c3cscn3)nc2c1	4.2% (inactive)
CCCNCC(O)COc1ccccc1C(=O)CCc1ccccc1 (stereo not drawn)	-2.7% (inactive)
NC(=O)N1c2ccccc2CC(=O)c2ccccc21	0% (inactive)
Cc1cn([C@H]2C[C@H](N=[N+]=[N-])[C@@H](CO)O2)c(=O)[nH]c1=O	-0.1% (inactive)
CN(CCOc1ccc(CC2SC(=O)NC2=O)cc1)c1ccccn1 (stereo not drawn)	-2.5% (inactive)
COc1ccccc1OCC(O)COC(N)=O (stereo not drawn)	-4% (inactive)
OC(CCN1CCCC1)(c1ccccc1)C1CCCCC1 (stereo not drawn)	3.4% (inactive)
O=C1C(CCS(=O)c2ccccc2)C(=O)N(c2ccccc2)N1c1ccccc1 (stereo not drawn)	-0.7% (inactive)
COC(=O)Nc1nc2ccc(C(=O)c3ccccc3)cc2[nH]1	2.2% (inactive)
CCn1cc(C(=O)O)c(=O)c2cc(F)c(N3CCN(C)CC3)cc21	3.5% (inactive)
CN1CCCC(n2nc(Cc3ccc(Cl)cc3)c3ccccc3c2=O)CC1 (stereo not drawn)	5.5% (inactive)
NCc1ccc(S(N)(=O)=O)cc1	1.9% (inactive)
Clc1ccc2c(c1)C(N1CCNCC1)=Nc1ccccc1O2	15.3% (inactive)
CC(C)(C)NCC(O)COc1cccc2c1C[C@H](O)[C@H](O)C2 (stereo partly drawn)	-1.3% (inactive)
NS(=O)(=O)c1cc2c(cc1Cl)NC=NS2(=O)=O	1.5% (inactive)

Experiment: HCT116 colon cancer cell growth inhibition, primary screen, CellTiter-Glo luminescence, NPC library (AID 1117342)
Settings: at 20 µM (top of the series)

Compound	inhibition of viability
O=c1[nH]cc(F)c(=O)[nH]1	75.1% (active)
CCc1nc(N)nc(N)c1-c1ccc(Cl)cc1	56.7% (active)
CCc1cccc2c3c([nH]c12)C(CC)(CC(=O)O)OCC3 (stereo not drawn)	1.5% (inactive)
Nc1ncn([C@@H]2O[C@H](CO)[C@@H](O)[C@H]2O)c(=O)n1	94.3% (active)
Cc1ccccc1C(OCCN(C)C)c1ccccc1 (stereo not drawn)	8.67% (inactive)
Cc1ccc(C)c(OCCCC(C)(C)C(=O)O)c1	-1.9% (inactive)
NC(=O)c1cnccn1	-20.7% (inactive)
CCCCCCNC(=O)n1cc(F)c(=O)[nH]c1=O	42% (inactive)
COC1=CC(=O)C[C@@H](C)[C@]12Oc1c(Cl)c(OC)cc(OC)c1C2=O	43.7% (inactive)
Cc1ncc([N+](=O)[O-])n1CC(C)O (stereo not drawn)	-0.3% (inactive)
N[C@@H](C(=O)N[C@@H]1C(=O)N2C(C(=O)O)=C(Cl)CS[C@H]12)c1ccccc1	-1.63% (inactive)
CO[C@@]1(NC(=O)Cc2cccs2)C(=O)N2C(C(=O)O)=C(COC(N)=O)CS[C@@H]21	14.8% (inactive)
OCCN1CCN(CCCN2c3ccccc3Sc3ccc(C(F)(F)F)cc32)CC1	124% (active)
CN(C)CCOC(c1ccc(Cl)cc1)c1ccccn1 (stereo not drawn)	2.7% (inactive)
Cc1onc(-c2c(Cl)cccc2Cl)c1C(=O)N[C@@H]1C(=O)N2[C@@H]1SC(C)(C)[C@@H]2C(=O)O	-4.23% (inactive)
COc1cc2nc(N(C)CCCNC(=O)C3CCCO3)nc(N)c2cc1OC (stereo not drawn)	21.1% (inactive)
NS(=O)(=O)c1cc(C2(O)NC(=O)c3ccccc32)ccc1Cl (stereo not drawn)	-5.17% (inactive)
CN(C)CCc1c[nH]c2ccc(C[C@H]3COC(=O)N3)cc12	13.1% (inactive)
Cc1ccc(-c2cc(C(F)(F)F)nn2-c2ccc(S(N)(=O)=O)cc2)cc1	49% (inactive)
CN[C@H]1CC[C@@H](c2ccc(Cl)c(Cl)c2)c2ccccc21	99.1% (active)

Compound	inhibition of viability
O=S(=O)(O)CCS	-4.57% (inactive)
C/C=C/C(=O)N(CC)c1ccccc1C	-11.3% (inactive)
COc1ccc(OC)c(C(O)CNC(=O)CN)c1 (stereo not drawn)	-0.9% (inactive)
Cn1cnc([N+](=O)[O-])c1Sc1ncnc2nc[nH]c12	99.5% (active)
c1ccc2[nH]c(-c3cscn3)nc2c1	5.1% (inactive)
CCCNCC(O)COc1ccccc1C(=O)CCc1ccccc1 (stereo not drawn)	32.5% (inactive)
NC(=O)N1c2ccccc2CC(=O)c2ccccc21	14.9% (inactive)
Cc1cn([C@H]2C[C@H](N=[N+]=[N-])[C@@H](CO)O2)c(=O)[nH]c1=O	2.4% (inactive)
CN(CCOc1ccc(CC2SC(=O)NC2=O)cc1)c1ccccn1 (stereo not drawn)	-4.27% (inactive)
COc1ccccc1OCC(O)COC(N)=O (stereo not drawn)	-3.97% (inactive)
OC(CCN1CCCC1)(c1ccccc1)C1CCCCC1 (stereo not drawn)	17.1% (inactive)
O=C1C(CCS(=O)c2ccccc2)C(=O)N(c2ccccc2)N1c1ccccc1 (stereo not drawn)	-1.5% (inactive)
COC(=O)Nc1nc2ccc(C(=O)c3ccccc3)cc2[nH]1	56.4% (active)
CCn1cc(C(=O)O)c(=O)c2cc(F)c(N3CCN(C)CC3)cc21	-14.7% (inactive)
CN1CCCC(n2nc(Cc3ccc(Cl)cc3)c3ccccc3c2=O)CC1 (stereo not drawn)	64.8% (active)
NCc1ccc(S(N)(=O)=O)cc1	7% (inactive)
Clc1ccc2c(c1)C(N1CCNCC1)=Nc1ccccc1O2	57.3% (active)
CC(C)(C)NCC(O)COc1cccc2c1C[C@H](O)[C@H](O)C2 (stereo partly drawn)	4.4% (inactive)
NS(=O)(=O)c1cc2c(cc1Cl)NC=NS2(=O)=O	-1.55% (inactive)
